Screening data (PubChem BioAssay)
An excerpt weighted towards active compounds, which were near 1.2% of everything screened.
NOD2-RIPK2 inh: blocks binding of human NOD2 to RIPK2; CHO BLA complementation NOD2-RIPK2, CCF4 ratio; inhibition, % at 4.98 µM; hit rate 0.38% among 360,000; AID 624267; in the data active means inhibition above about 21%;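 further: 0% = vehicle only and 100% = reference blocker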
TLR4-MyD88 BLA: blocks binding of human TLR4 to MyD88. HeLa CL3-4 TLR4/MyD88 BLA complementation, FRET ratio. inhibition, % at 8.4 µM. hit rate 0.18% among 200,000. O00206+Q99836. AID 861; in the data active means inhibition above about 25%;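 further: 0% = vehicle and 100% = reference inhibitor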
GC-A act: GC-A (human) enzyme activation; activation, % at 10 µM; hit rate 0.14% among 370,000; HEK293 GC-A cells, cGMP TR-FRET, EC30 ANP; 0% at EC30 ANP, 100% saturating ANP; P16066; in the data active means activation above about 40%
TLR9-MyD88 block: blocks human TLR9 binding to MyD88; inhibition, % at 4.98 µM; AID 504734; hit rate 0.21% among 340,000; Q9NR96+Q99836; CHO BLA complementation TLR9-MyD88, CCF4 FRET ratio;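 active means inhibition above the mean over all tested compounds plus 3 SD, cut at about 21% in these data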;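 further: 0% = DMSO only wells and 100% = clavulanate BLA inhibitor control wells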
Neddyl block: blocks human cullin neddylation; AID 651699; inhibition, % at 25 µM; P61081+Q13564; hit rate 0.58% among 360,000; TR-FRET cullin neddylation, biochemical; in the data active means inhibition above about 36%
GC-B act: GC-B (human) receptor activation; P20594; HEK293-GC-B cells, CNP EC30, cGMP TR-FRET; 0% at EC30 CNP, 100% saturating CNP; activation, % at 10 µM; hit rate 0.11% among 370,000; AID 1920062;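 active means activation at 10 µM reaching about 35% in either raw or pattern-adjusted values, limit read from the data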
TLR9-MyD88 conf: confirmation of human TLR9-MyD88 binding inhibitors | hit rate 51% among 680 | shares compounds with TLR9-MyD88 block | CHO TLR9/MyD88 BLA complementation, CCF4 FRET ratio | inhibition, % at 4.98 µM | AID 540250;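 active means mean inhibition across three repeats above about 21% taken from the earlier screen, limit read from the data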;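 further: blue over green emission ratio reports constitutive TLR9 MyD88 association via BLA complementation; 0% = DMSO vehicle wells and 100% = clavulanate BLA inhibitor wells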
BLA counter-1: counter-screen for TLR9-MyD88 inhibitors: non-selective beta-lactamase inhibitors | shares compounds with TLR9-MyD88 block | CHO-BLA cells, CCF4 FRET ratio, BLA reporter | inhibition, % at 4.98 µM | hit rate 7% among 680 | AID 540251;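 active means mean inhibition above a 50% cutoff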;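 further: counterscreen of TLR9-MyD88 hits on CMV-driven BLA in CHO-K1 cells; 0% = DMSO alone and 100% = clavulanate blocking BLA; higher means less blue over green ratio so more BLA blockade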
TLR9 CHO cytotox: counter-screen for TLR9-MyD88 inhibitors: cytotoxicity in CHO cells | shares compounds with TLR9-MyD88 block | luminescence | inhibition, % at 4.98 µM | hit rate 39% among 680; in the data active means inhibition above about 11%
NOD2 RIPK2 conf: confirmation of human NOD2-RIPK2 interaction inhibitors | CHO cells, NOD2-RIPK2 BLA complementation, CCF4 FRET | inhibition, % at 4.98 µM | hit rate 70% among 1,200 | shares compounds with NOD2-RIPK2 inh;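 active means mean inhibition across replicates above a set limit taken from the earlier primary screen, cut at about 21% in these data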;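 further: 0% = DMSO-only wells and the high end = clavulanate BLA-blocked wells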
BLA counter-2: NOD2-RIPK2 counterscreen BLA reporter activity; shares compounds with NOD2-RIPK2 inh; hit rate 57% among 1,200; AID 624371; CHO BLA reporter, CCF4 FRET ratio; inhibition, % at 4.98 µM;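 active means mean inhibition above the low-control mean inhibition plus three low-control SD, cut at about 11% in these data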;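 further: 0% = DMSO only wells and 100% = clavulanate high control wells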
Starred values were filed as active, the others as inactive.

Results for CC(=O)OCCn1c2nc(=O)[nH]c(=O)c-2nc2cc(C)c(C)cc21 ?
NOD2-RIPK2 inh: 23*; GC-A act: 16; TLR9-MyD88 block: 21*; Neddyl block: -56; GC-B act: -12; TLR9-MyD88 conf: 5; BLA counter-1: 6; TLR9 CHO cytotox: 3; NOD2 RIPK2 conf: 20; BLA counter-2: 23*

How did COc1ccc(CN(C)C[C@@H]2OCc3cnnn3CCCC(=O)N([C@@H](C)CO)C[C@H]2C)cc1 do in these assays?
NOD2-RIPK2 inh: 1; GC-A act: 1; TLR9-MyD88 block: -9; Neddyl block: 8; GC-B act: -1

Results for Cc1n[nH]c(C)c1N1C(=O)c2cccc3c(N4CCCCCC4)ccc(c23)C1=O ?
NOD2-RIPK2 inh: 38*; TLR4-MyD88 BLA: 17; GC-A act: 22; TLR9-MyD88 block: 27*; Neddyl block: -235; GC-B act: 34; TLR9-MyD88 conf: 16; BLA counter-1: 18; TLR9 CHO cytotox: 6; NOD2 RIPK2 conf: 32*; BLA counter-2: 42*

Results for O=C1OCCC1Sc1nnc(-c2ccc3c(c2)OCO3)o1 (configuration not stated) ?
NOD2-RIPK2 inh: 2; TLR4-MyD88 BLA: 7; GC-A act: 28; TLR9-MyD88 block: -4; Neddyl block: 1; GC-B act: -7

How did CCCCN1CN2Cc3cc(OC)ccc3C2CS1(=O)=O (configuration not stated) do in these assays?
GC-A act: 0; GC-B act: 5

How did C=CCN1C(=O)[C@@H](CC(=O)NCCCN2CCCC2=O)[C@]2(C(=O)OC)CCCCC=C12 do in these assays?
GC-A act: 3; GC-B act: 3

How did CN(c1ccccc1)c1ccc(/C=C/[N+](=O)[O-])cc1 do in these assays?
NOD2-RIPK2 inh: 75*; TLR4-MyD88 BLA: 10; GC-A act: -7; TLR9-MyD88 block: 26*; Neddyl block: 9; GC-B act: -12; TLR9-MyD88 conf: 28*; BLA counter-1: 11; TLR9 CHO cytotox: 81*; NOD2 RIPK2 conf: 89*; BLA counter-2: 29*

How did O=C1/C(=C/c2cccc(F)c2)Oc2cc(O)ccc21 do in these assays?
NOD2-RIPK2 inh: 32*; GC-A act: 12; TLR9-MyD88 block: 25*; GC-B act: 1; TLR9-MyD88 conf: 10; BLA counter-1: 15; TLR9 CHO cytotox: 2; NOD2 RIPK2 conf: 44*; BLA counter-2: 42*

How did COc1cc(NC(=O)c2ccccc2)c(C)cc1NC(=O)CSc1nnc(-c2ccccc2F)n1-c1ccc(C)cc1 do in these assays?
GC-A act: -5; GC-B act: -3

How did CCCCNC(=O)COC(=O)c1c2c(nc3ccccc13)/C(=C\c1cccs1)CC2 do in these assays?
NOD2-RIPK2 inh: 55*; GC-A act: 13; TLR9-MyD88 block: 45*; GC-B act: 2; TLR9-MyD88 conf: 47*; BLA counter-1: 56*; TLR9 CHO cytotox: 8; NOD2 RIPK2 conf: 66*; BLA counter-2: 76*

How did CC(=O)Nc1ccc2c(c1)Cc1cc(N3C(=O)C=CC3=O)ccc1-2 do in these assays?
NOD2-RIPK2 inh: 33*; GC-A act: 28; TLR9-MyD88 block: 33*; Neddyl block: 3; GC-B act: 22; TLR9-MyD88 conf: 56*; BLA counter-1: 17; TLR9 CHO cytotox: 99*; NOD2 RIPK2 conf: 85*; BLA counter-2: 30*

Results for CCCCCCSc1ccc(-c2nc3cnccn3c2NCCCC)cc1 ?
NOD2-RIPK2 inh: 24*; GC-A act: 10; TLR9-MyD88 block: 23*; Neddyl block: -6; GC-B act: 3; TLR9-MyD88 conf: 48*; BLA counter-1: 50*; TLR9 CHO cytotox: -7; NOD2 RIPK2 conf: 68*; BLA counter-2: 77*

What do the screens show for `CN(Cc1ccccc1)C(=O)c1ccc(NC(=O)Cc2ccc(NC(=O)C3CCN(S(=O)(=O)c4cccc([N+](=O)[O-])c4)CC3)cc2)cc1`?
NOD2-RIPK2 inh: -3; GC-A act: 2; TLR9-MyD88 block: 7; Neddyl block: -12; GC-B act: 4

Results for O=S(=O)(/C=C/C=C/S(=O)(=O)c1ccccc1)c1ccccc1 ?
NOD2-RIPK2 inh: 87*; GC-A act: 12; TLR9-MyD88 block: 26*; Neddyl block: 11; GC-B act: 13; TLR9-MyD88 conf: 27*; BLA counter-1: 21; TLR9 CHO cytotox: 98*; NOD2 RIPK2 conf: 77*; BLA counter-2: 38*

How did O=C(Nc1ccccc1)c1nnsc1S(=O)c1ccc(Cl)cc1 (configuration not stated) do in these assays?
NOD2-RIPK2 inh: 33*; TLR4-MyD88 BLA: 23; GC-A act: 39; TLR9-MyD88 block: 23*; Neddyl block: 8; GC-B act: 9; TLR9-MyD88 conf: 37*; BLA counter-1: 7; TLR9 CHO cytotox: 97*; NOD2 RIPK2 conf: 78*; BLA counter-2: 25*

Results for CC(=O)Nc1cc(-c2cccc(CO)c2)cn2c(-c3ccc(F)cc3)cnc12 ?
NOD2-RIPK2 inh: -7; GC-A act: -10; Neddyl block: 26; GC-B act: 2

What do the screens show for `Cn1c(=NC(=O)CS(=O)(=O)c2ccccc2)sc2cc(F)ccc21`?
NOD2-RIPK2 inh: -7; GC-A act: 0; TLR9-MyD88 block: -2; Neddyl block: 6; GC-B act: -1

Results for O=C(Nc1ccc2c(c1)OCO2)c1cc(-c2cccc(O)c2)on1 ?
NOD2-RIPK2 inh: -3; GC-A act: -4; TLR9-MyD88 block: 2; Neddyl block: 26; GC-B act: -6

How did COc1ccc(C(=O)/C=C/c2ccc(N(C)C)cc2)c(OC)c1 do in these assays?
NOD2-RIPK2 inh: 59*; GC-A act: 9; TLR9-MyD88 block: 36*; Neddyl block: 4; GC-B act: -6; TLR9-MyD88 conf: 29*; BLA counter-1: 31; TLR9 CHO cytotox: 0; NOD2 RIPK2 conf: 62*; BLA counter-2: 66*

What do the screens show for `CCOC(=O)Cn1cc(CN2C(C(=O)OC)CN(Cc3ccccc3)CCS2(=O)=O)nn1` (configuration not stated)?
GC-A act: 1; GC-B act: -2
